According to the antibiotic and cytotoxicity screens of Wong et al. (2023):
Hit rate of the full screen: of about 39,000 compounds, about 1,500 (3.8%) were called active. The entries come from a sample that favours actives as a whole.

system: HSkMC (human skeletal muscle cells); experiment: cytotoxicity call (relative viability < 0.9); details: 10 µM

SMILES	cytotoxicity call
COc1ccccc1C(=O)Nc1ccc2c(c1)C(=O)N(C)[C@H]1CC[C@H](CC(=O)NCc3ccc(Cl)c(Cl)c3)O[C@@H]1CO2	inactive
COc1ccc2c3c([nH]c2c1)[C@@H](CO)N(C[C@]13CCN(CC1)C(=O)Nc1cccc(c1)F)C(=O)c1ccc(cc1)F	inactive
CCC(=O)N(C)C[C@H]1Oc2ncc(C#C[C@@H](C)O)cc2C(=O)N([C@H](C)CO)C[C@@H]1C	inactive
COc1ccc(NC(=O)N(C)C[C@H]2Oc3c(NC(=O)C4CCOCC4)cccc3C(=O)N([C@H](C)CO)C[C@H]2C)cc1	inactive
CC(C)NC(=O)Nc1cccc2c1O[C@H](CN(C)Cc1ccc3c(c1)OCO3)[C@@H](C)CN([C@H](C)CO)C2=O	inactive
C[C@@H]1CN([C@H](C)CO)C(=O)c2cc(NC(=O)Nc3ccccc3)ccc2O[C@@H]1CN(C)C(=O)Nc1cccc2ccccc12	active
C[C@@H]1CN([C@@H](C)CO)C(=O)c2cc(NS(=O)(=O)c3ccccc3)ccc2O[C@H]1CN(C)Cc1ccc(-c2ccccc2)cc1	inactive
CO[C@@H](CN(C)S(=O)(=O)c1ccc(C)cc1)[C@@H](C)CN([C@@H](C)CO)S(=O)(=O)c1cccc(Cl)c1	inactive
COc1ccccc1C#Cc1ccc2c(c1)O[C@@H](CN(C)Cc1ccncc1)[C@@H](C)CN([C@@H](C)CO)S2(=O)=O	inactive
C[C@@H]1CN([C@@H](C)CO)C(=O)c2cc(NC(=O)CCCCCC(=O)Nc3ccccc3N)ccc2O[C@@H]1CN(C)Cc1ccc(-c2ccccc2)cc1	inactive
OC[C@@H]1CC[C@@H]2O[C@H](CCc3ccc(C#Cc4ccccc4)cc3)[C@@H](n3cc(-c4ccccc4)nn3)C[C@@H]2O1	active
COc1ccc(CN(C)C[C@@H]2Oc3c(NC(=O)Nc4ccc(C(F)(F)F)cc4)cccc3C(=O)N([C@H](C)CO)C[C@H]2C)cc1	active
C[C@H](CO)N1C[C@H](C)[C@@H](CN(C)S(=O)(=O)c2cn(C)cn2)OCc2ccccc2-c2ccccc2C1=O	inactive
COc1ccc(S(=O)(=O)N(C)C[C@H]2Oc3ccc(NC(=O)Nc4cccc5ccccc45)cc3C(=O)N([C@@H](C)CO)C[C@@H]2C)cc1	inactive
COc1ccccc1CNC(=O)C[C@@H]1C[C@@H]2c3cc(NC(=O)c4ccc5c(c4)OCO5)ccc3O[C@@H]2[C@@H](CO)O1	inactive
COc1cc(-c2cc(=O)c3c(s2)N(Cc2ccco2)[C@@H](c2ccc(O)c(OC)c2)CC3=O)ccc1O	inactive
C[C@H](CO)N1C[C@H](C)[C@H](CN(C)Cc2ccc(C(F)(F)F)cc2)OCCCC[C@H](C)Oc2ccc(NC(=O)Nc3ccccc3)cc2C1=O	inactive
C[C@@H]1CN([C@H](C)CO)C(=O)Cc2cc(NC(=O)CCCCCC(=O)Nc3ccccc3N)ccc2O[C@H]1CN(C)Cc1ccc(C(F)(F)F)cc1	inactive
c1ccc(-c2cccs2)cc1	inactive
COc1ccc(NC(=O)Nc2ccc3c(c2)C(=O)N([C@@H](C)CO)C[C@@H](C)[C@@H](CN(C)Cc2ccc(C(F)(F)F)cc2)OCCCC[C@@H](C)O3)cc1	inactive
CC(C)=CCc1c(O)cc2oc(C)cc(=O)c2c1O	inactive
C[C@@H]1CCCCO[C@H](CN(C)C(=O)Nc2ccc(C(F)(F)F)cc2)[C@@H](C)CN([C@@H](C)CO)C(=O)c2cc(NC(=O)Nc3ccc(C(F)(F)F)cc3)ccc2O1	inactive
COc1ccc(S(=O)(=O)N(C)C[C@H]2Oc3ccc(NC(=O)C4CC4)cc3CC(=O)N([C@H](C)CO)C[C@@H]2C)cc1	inactive

SMILES	cytotoxicity call
COc1ccc(S(=O)(=O)Nc2ccc3c(c2)C(=O)N([C@@H](C)CO)C[C@H](C)[C@H](CN(C)S(=O)(=O)c2ccccc2)O3)cc1	inactive
C[C@H](CO)N1C[C@H](C)[C@@H](CN(C)C(=O)NC2CCCCC2)Oc2c(NC(=O)Nc3cccc4ccccc34)cccc2C1=O	active
COc1cccc(S(=O)(=O)N[C@H]2CC[C@H](CCn3cc(-c4ccccc4OC)nn3)O[C@H]2CO)c1	inactive
COc1ccc2c3c([nH]c2c1)[C@@H](CO)N(C[C@]13CCN(CC1)Cc1ccccc1OC)C(=O)Nc1ccc(cc1)F	inactive
CC(C)(C)NCCCCOc1ccc(Cl)cc1C(C)(C)C	inactive
C[C@H](CO)N1C[C@H](C)[C@@H](CN(C)C(=O)Nc2ccc(F)cc2)OCCCC[C@H](C)Oc2ccc(NC(=O)Cc3ccccc3)cc2C1=O	inactive
CO[C@H](CN(C)C(=O)c1ccc2c(c1)OCO2)[C@@H](C)CN([C@H](C)CO)S(=O)(=O)c1ccc(C)cc1	inactive
C[C@@H]1CCCCO[C@@H](CN(C)C(=O)NC2CCCCC2)[C@H](C)CN([C@@H](C)CO)C(=O)c2cc(NC(=O)CCC(F)(F)F)ccc2O1	inactive
Cc1cccc(S(=O)(=O)N2C[C@H](O)COC[C@H]3O[C@@H](CC(=O)NCCCN4CCOCC4)CC[C@@H]32)c1	inactive
Cc1noc(C)c1NC(=O)N(C)C[C@@H]1Oc2c(NC(=O)c3ccc(-c4nccs4)cc3)cccc2C(=O)N([C@H](C)CO)C[C@@H]1C	inactive
C[C@@H]1CN([C@@H](C)CO)C(=O)c2cc(NC(=O)Nc3ccc(F)cc3)ccc2O[C@@H]1CN(C)CC1CCCCC1	inactive
C[C@]12CC[C@@H]3[C@]4(C=C[C@@]5(C=C4C(=O)C4CCCCC4)C[C@@H](O)CC[C@]35C)[C@@H]1CC[C@@]2(O)CN1CCC(n2c(=O)[nH]c3ccccc32)CC1	inactive
COc1ccc(S(=O)(=O)N(C)C[C@H]2OCCCC[C@@H](C)Oc3ccc(NC(=O)Nc4ccc(C(F)(F)F)cc4)cc3C(=O)N([C@@H](C)CO)C[C@@H]2C)cc1	active
C[C@H](CO)N1C[C@H](C)[C@@H](CN(C)Cc2ccncc2)OCCCC[C@H](C)Oc2ccc(NC(=O)Nc3ccc(C(F)(F)F)cc3)cc2C1=O	inactive
C[C@@H]1CN([C@H](C)CO)C(=O)c2c(c3ccccc3n2C)-c2ccccc2CO[C@H]1CN(C)C(=O)Nc1cccc(Cl)c1Cl	inactive
O=C(N[C@H](c1ccc(F)cc1)c1ccc2ccccc2n1)C1CCN(Cc2cccc(C(F)(F)F)c2)CC1	active
C[C@H]1CCCCO[C@@H](CN(C)C(=O)Nc2ccc3c(c2)OCO3)[C@@H](C)CN([C@@H](C)CO)C(=O)c2cc(NC(=O)c3ccncc3)ccc2O1	inactive
C[C@@H]1CN([C@@H](C)CO)C(=O)Cc2cc(NS(=O)(=O)c3ccc(F)cc3)ccc2O[C@H]1CN(C)Cc1ccc(-c2ccccc2)cc1	inactive
C[C@H](CO)N1C[C@H](C)[C@@H](CN(C)Cc2ccc(Oc3ccccc3)cc2)Oc2c(NC(=O)Nc3cccc4ccccc34)cccc2C1=O	active
Cc1cccc2c3c(ccc12)C1=C(C(=O)C3=O)C(C)CO1 (stereo not given)	inactive
C[C@H](CO)N1C[C@H](C)[C@H](CN(C)Cc2ccc(C(F)(F)F)cc2)Oc2c(NC(=O)Nc3ccc4c(c3)OCO4)cccc2C1=O	inactive
Cc1noc(C)c1S(=O)(=O)Nc1ccc2c(c1)C(=O)N([C@@H](C)CO)C[C@H](C)[C@H](CN(C)Cc1ccccc1)O2	inactive
C[C@H]1CCCCO[C@H](CN(C)Cc2ccncc2)[C@@H](C)CN([C@@H](C)CO)C(=O)c2cc(NS(=O)(=O)c3ccc(Cl)cc3)ccc2O1	inactive
